# Reference: PubChem BioAssay (EPA / NIEHS)
# Results filed as inconclusive are left out. The source made the active and inactive calls. The calls were made as follows, unless noted: active = hit-call score of the fitted dose curve at least 0.9, where 1 is the maximum; inactive = score below 0.9.
# Experiments:
# [1] = tested on: TTR (gene 7276); assay: CCTE_GLTED_hTTR_0.5uM: CCTE's human Transthyretin (hTTR) Inhibition Assay, with 0.5uM TTR, Great Lakes Toxicology and Ecology Division (GLTED) Lab (AID 2284320)
# Summary of the method: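 Probe (ANSA) displacement from 0.5 uM human transthyretin was followed by fluorescence (ex 380, em 475) after a 2 h incubation with chemical. Activity was scored as signal loss and fitted positively relative to DMSO.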
# [2] = TAMU_PeakParms_SingleDonor1434_Asystole: Texas A&M University (TAMU) 1.5-hr Human Induced Pluripotent Stem Cell (iPSC)-derived Cardiomyocytes Calcium (Ca+2) Flux Assay for Cardiotoxicity: Asystole (quiescence of beating) (AID 2284328; active = hit-call score of the fitted dose curve at least 0.9, where 1 is the maximum)
# Summary of the method: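 Human iPSC-derived cardiomyocytes (donor 1434) were exposed to 0.2, 1, 10 and 100 uM compound in 0.5% DMSO for 90 min at 37C. Ca2+-dye fluorescence gave average peak frequency; POD is EC95, a 95% beat-rate drop versus DMSO.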
# [3] = tested on: Brachyury (BRA) Protein Expression, Deisenroth Lab, TBXT (gene 6862); assay: CCTE_Deisenroth_DEVTOX-GLR_legacy_Bra: (Legacy) CCTE's DevTox GLR-Endo Assay Evaluation of Brachyury (BRA) Protein Expression, Deisenroth Lab (AID 2284329)
# Summary of the method: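 High-content imaging of fixed RUES2-GLR cells after a 48-hour differentiation with two compound exposures yields percent cells whose Bra signal exceeds pluripotent control median by 5x BMAD; values are baseline-corrected to DMSO.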
# [4] = CCTE_Deisenroth_DEVTOX-GLR_legacy_CellCount: (Legacy) Viability Assessment in CCTE's DevTox GLR-Endo Assay, Deisenroth Lab (AID 2284331); conditions: actives raise or lower the signal
# Summary of the method: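 RUES2-GLR human pluripotent cells were seeded 24 h, then differentiated 48 h with two compound doses at 24 h intervals (10-point, 1 nM - 200 uM). Fixed nuclei were imaged and counted; bidirectional fitting versus 0.2% DMSO.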
smiles,measurement,setting,value
N[C@@H](Cc1cc(I)c(Oc2cc(I)c(O)c(I)c2)c(I)c1)C(=O)O,AC50,[1],205 nM (active)
CC(C)NCC(O)COc1ccc(CC(N)=O)cc1 (stereo not given),outcome,[2],inactive
Oc1c(Cl)cc(Cl)c(Cl)c1Cc1c(O)c(Cl)cc(Cl)c1Cl,AC50,[2],2110 nM (active)
CS(=O)(=O)OCCCCOS(C)(=O)=O,outcome,[3],inactive
same,AC50,[4],14600 nM (active)
